From article PMC5700166
Residue numbers refer to the chain shown, from its start.

What was measured:
Experiment in all cases: protein-binding microarray (PBM); PBM: ~300 nM protein, 6 mM HEPES pH 7.8, 80 mM KCl, 0.5 mM EDTA, 0.5 mM EGTA, 6% glycerol, 35 ng/ul poly-dIdC, 1% milk, 1 h, room temperature; Ap Aiptasia and Nv Nematostella (sea anemones) / Co Capsaspora / Aq Amphimedon (sponge) / Dm Drosophila / Hu human; RHD is the Rel homology domain; high values mean tight binding
Conditions in all cases: dsDNA, one strand shown
[1] = molecular target: T1, GST-Ap-NF-kB RHD (Exaiptasia pallida (Aiptasia), UniProt A0A913YAJ5 2-422)
T1 sequence: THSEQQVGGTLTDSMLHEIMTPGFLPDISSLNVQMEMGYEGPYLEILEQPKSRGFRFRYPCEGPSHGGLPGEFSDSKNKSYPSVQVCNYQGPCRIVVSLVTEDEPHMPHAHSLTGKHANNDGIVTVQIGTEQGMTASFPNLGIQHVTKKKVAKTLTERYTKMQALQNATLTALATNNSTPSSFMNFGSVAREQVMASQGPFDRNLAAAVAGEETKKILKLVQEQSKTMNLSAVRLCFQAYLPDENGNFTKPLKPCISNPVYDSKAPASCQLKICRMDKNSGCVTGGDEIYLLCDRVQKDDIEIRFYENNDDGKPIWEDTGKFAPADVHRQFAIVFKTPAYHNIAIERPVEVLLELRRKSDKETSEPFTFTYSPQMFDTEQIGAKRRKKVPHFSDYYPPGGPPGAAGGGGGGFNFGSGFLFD

[2] = molecular target: T2, GST-Nv-NF-kB (Cys allele) (Nematostella vectensis, UniProt E5G601 2-411)
T2 sequence: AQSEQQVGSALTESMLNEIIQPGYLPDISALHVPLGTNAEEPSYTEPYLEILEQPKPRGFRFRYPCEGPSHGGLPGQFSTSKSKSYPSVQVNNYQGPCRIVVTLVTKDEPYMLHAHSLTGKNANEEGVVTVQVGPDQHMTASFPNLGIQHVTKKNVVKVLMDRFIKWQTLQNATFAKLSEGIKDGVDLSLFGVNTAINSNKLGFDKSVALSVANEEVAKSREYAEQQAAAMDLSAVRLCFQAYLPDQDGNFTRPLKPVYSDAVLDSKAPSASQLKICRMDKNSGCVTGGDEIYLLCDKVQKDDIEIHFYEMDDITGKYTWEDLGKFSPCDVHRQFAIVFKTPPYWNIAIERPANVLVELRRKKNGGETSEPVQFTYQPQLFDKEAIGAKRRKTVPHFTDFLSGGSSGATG

[3] = molecular target: T3, GST-Nv-NF-kB (Ser allele) (Nematostella vectensis, UniProt A7UNT2 2-411)
T3 sequence: T2 sequence with Q21R, C66S, S207N, E215Q, V217A, E225K, A268E, D399E

[4] = molecular target: T4, GST-Co-NF-kB (Capsaspora owczarzaki, UniProt F1ARL5 200-546)
T4 sequence: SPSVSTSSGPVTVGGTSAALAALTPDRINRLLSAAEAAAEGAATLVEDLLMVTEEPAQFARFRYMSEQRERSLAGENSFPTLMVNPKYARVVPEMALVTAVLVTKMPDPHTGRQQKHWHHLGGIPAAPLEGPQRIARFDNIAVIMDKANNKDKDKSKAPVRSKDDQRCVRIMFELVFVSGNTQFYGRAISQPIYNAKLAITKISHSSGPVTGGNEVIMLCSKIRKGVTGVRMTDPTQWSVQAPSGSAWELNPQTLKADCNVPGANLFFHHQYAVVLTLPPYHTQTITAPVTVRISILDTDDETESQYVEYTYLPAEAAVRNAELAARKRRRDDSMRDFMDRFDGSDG

[5] = molecular target: T5, GST-Dm-Relish (Drosophila melanogaster, UniProt Q94527 99-473)
T5 sequence: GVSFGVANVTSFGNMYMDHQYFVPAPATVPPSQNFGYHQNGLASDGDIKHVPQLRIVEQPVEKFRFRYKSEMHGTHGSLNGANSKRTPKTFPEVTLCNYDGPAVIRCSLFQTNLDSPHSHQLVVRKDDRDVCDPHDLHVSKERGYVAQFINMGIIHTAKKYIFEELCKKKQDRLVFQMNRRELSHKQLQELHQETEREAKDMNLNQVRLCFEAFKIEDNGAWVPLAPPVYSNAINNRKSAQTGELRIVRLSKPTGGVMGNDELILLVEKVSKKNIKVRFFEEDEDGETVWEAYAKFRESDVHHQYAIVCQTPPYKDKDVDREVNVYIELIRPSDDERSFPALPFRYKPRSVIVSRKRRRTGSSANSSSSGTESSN

[6] = molecular target: T6, GST-Aq-NF-kB (Amphimedon queenslandica, UniProt A9Y5G7 2-389)
T6 sequence: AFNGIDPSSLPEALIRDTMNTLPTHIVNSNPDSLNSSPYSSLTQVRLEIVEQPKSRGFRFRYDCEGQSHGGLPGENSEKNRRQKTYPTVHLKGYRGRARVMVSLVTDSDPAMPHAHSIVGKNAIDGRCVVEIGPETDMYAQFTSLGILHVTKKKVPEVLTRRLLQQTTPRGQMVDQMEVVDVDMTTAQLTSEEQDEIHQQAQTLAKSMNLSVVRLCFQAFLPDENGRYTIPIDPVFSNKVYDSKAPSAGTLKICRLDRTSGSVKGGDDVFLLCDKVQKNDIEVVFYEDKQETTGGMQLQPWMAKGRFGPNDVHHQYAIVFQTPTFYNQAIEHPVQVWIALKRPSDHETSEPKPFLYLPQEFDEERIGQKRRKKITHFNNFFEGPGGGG

[7] = molecular target: GST-Hu-p50 (Homo sapiens, UniProt P19838 7-356)
GST-Hu-p50, sequence (P19838 7-356): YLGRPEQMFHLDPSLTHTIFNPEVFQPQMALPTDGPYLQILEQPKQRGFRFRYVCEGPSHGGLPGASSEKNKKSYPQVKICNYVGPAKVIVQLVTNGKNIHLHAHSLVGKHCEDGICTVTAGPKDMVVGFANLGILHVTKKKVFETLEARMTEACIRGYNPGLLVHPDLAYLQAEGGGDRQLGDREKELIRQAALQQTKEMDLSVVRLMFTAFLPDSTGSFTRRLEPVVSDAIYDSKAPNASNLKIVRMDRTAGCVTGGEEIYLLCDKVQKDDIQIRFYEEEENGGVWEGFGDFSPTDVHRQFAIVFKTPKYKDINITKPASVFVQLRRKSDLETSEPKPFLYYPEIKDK

Sequence	binding signal [1] [z-score]	binding signal [2] [z-score]	binding signal [3] [z-score]	binding signal [4] [z-score]	binding signal [5] [z-score]	binding signal [6] [z-score]	binding signal [7] [z-score]
CCGATTAACATCAGCAATTTCCCTGATGTTAATCGGGTCTTGATTCGCTTGACGCTGCTG	3.13	4.55	5.81	3.47	1.78	3.79	3.52
CCGATTAACATCAAAAAATCCCCTGATGTTAATCGGGTCTTGATTCGCTTGACGCTGCTG	11.7	11.9	13.6	6.83	10.7	9.56	8.06
CCGATTAACATCAGAATTCCCGATGATGTTAATCGGGTCTTGATTCGCTTGACGCTGCTG	3.78	4.69	4.3	3.92	2.59	3.28	3.21
CCGATTAACATCAGATAATTCCCTGATGTTAATCGGGTCTTGATTCGCTTGACGCTGCTG	5.7	7.58	6.02	4.01	3.74	7.02	4.73
CCGATTAACATCAAAATTCCCTTTGATGTTAATCGGGTCTTGATTCGCTTGACGCTGCTG	5.04	8.11	8.05	2.62	5.83	7.05	6.07
CCGATTAACATCAGTTTCCCCCATGATGTTAATCGGGTCTTGATTCGCTTGACGCTGCTG	6.91	6.51	8.2	10.6	2.94	5.09	6.77
CCGATTAACATCAAGGGGATTTCTGATGTTAATCGGGTCTTGATTCGCTTGACGCTGCTG	9.69	10.8	12.7	2.79	9.09	7.73	7.98
CCGATTAACATCAAGGGAAGTCCTGATGTTAATCGGGTCTTGATTCGCTTGACGCTGCTG	3.99	4.16	2.7	1.08	7.26	5.77	2.73
CCGATTAACATCACCCACCCCCCTGATGTTAATCGGGTCTTGATTCGCTTGACGCTGCTG	3.58	2.85	4.5	3.74	4.19	3.84	3.99
CCGATTAACATCAAGAATCCCCCTGATGTTAATCGGGTCTTGATTCGCTTGACGCTGCTG	9.83	9.82	10.5	6.36	9.1	7.61	7.83
CCGATTAACATCAGGGATCCCCCTGATGTTAATCGGGTCTTGATTCGCTTGACGCTGCTG	12	10.2	9.22	5.15	11.1	10.3	6.45
CCGATTAACATCAAAAATCCCACTGATGTTAATCGGGTCTTGATTCGCTTGACGCTGCTG	3.51	3.55	2.95	1.65	7.7	3.87	3.73
